PAFAH1B2 FP inh – PAFAH1B2 (human) inhibition; AID 492953; recombinant PAFAH1B2, FP-rhodamine activity probe, fluorescence polarization; inhibition, % at 3.39 µM; actives 1.2% (n = 340,000); P68402;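 active = inhibition above the mean of all tested compounds plus 3 SD, cut at about 24% in these data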;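 also: 0% = enzyme with DMSO and 100% = wells lacking PAFAH1B2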
Target sequence (P68402 whole entry, looked up): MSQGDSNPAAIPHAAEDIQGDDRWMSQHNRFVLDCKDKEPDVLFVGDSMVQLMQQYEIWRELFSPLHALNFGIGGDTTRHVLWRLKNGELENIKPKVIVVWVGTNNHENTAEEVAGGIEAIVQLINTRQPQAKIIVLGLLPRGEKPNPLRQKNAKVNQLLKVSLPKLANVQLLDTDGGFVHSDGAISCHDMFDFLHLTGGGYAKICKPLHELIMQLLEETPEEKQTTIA
pPAFAH inh – inhibitors of human plasma PAF acetylhydrolase (pPAFAH). recombinant pPAFAH, FP-rhodamine probe fluorescence polarization. actives 1.5% (n = 330,000). Q13093. inhibition, % at 3.39 µM;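 active = inhibition above the mean inhibition across the screen plus 3 SD, cut at about 25% in these data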;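 also: inhibitors block binding of the rhodamine activity-based probe so polarization drops; 0% = enzyme with DMSO and 100% = wells lacking pPAFAH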
Target sequence (Q13093 whole entry, looked up): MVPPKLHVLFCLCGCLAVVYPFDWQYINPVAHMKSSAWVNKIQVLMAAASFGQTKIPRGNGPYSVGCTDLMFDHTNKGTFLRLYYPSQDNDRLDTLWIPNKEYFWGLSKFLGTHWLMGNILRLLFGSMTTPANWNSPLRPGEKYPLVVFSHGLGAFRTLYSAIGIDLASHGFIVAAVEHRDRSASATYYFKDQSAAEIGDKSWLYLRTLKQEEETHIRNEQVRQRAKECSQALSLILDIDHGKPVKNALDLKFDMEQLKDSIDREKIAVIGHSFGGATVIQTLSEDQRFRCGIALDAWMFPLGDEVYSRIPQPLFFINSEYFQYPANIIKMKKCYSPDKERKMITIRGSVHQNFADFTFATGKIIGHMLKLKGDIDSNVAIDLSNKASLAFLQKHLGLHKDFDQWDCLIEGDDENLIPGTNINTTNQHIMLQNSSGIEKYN
PAFAH2 inh – PAFAH2 (human) inhibition | actives 0.99% (n = 340,000) | Q99487 | AID 492956 | recombinant PAFAH2, FP-rhodamine activity probe, fluorescence polarization | inhibition, % at 3.39 µM;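 active = inhibition above the mean over all tested compounds plus 3 SD, cut at about 30% in these data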;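 also: inhibitors block probe labeling of enzyme so polarization drops; 0% = enzyme with DMSO and 100% = wells lacking PAFAH2 protein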
Rin1-Abl PPI inh – inhibitors of human Rin1-Abl protein interaction; P00519+Q13671; TR-FRET Rin1/Abl binding, biochemical; inhibition, % at 7.35 µM; actives 0.4% (n = 360,000); in the data active = inhibition above about 5%, passing the limit was not always enough
E coli Lon inh – inhibits E. coli Lon protease; actives 0.42% (n = 360,000); inhibition, % at 7.94 µM; purified E. coli Lon protease, fluorescence polarization; in the data active = inhibition above about 13%, passing the limit was not always enough;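 also: 0% = enzyme with probe and DMSO and 100% = no enzyme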
PAFAH1B3 inh – inhibitors of human PAFAH1B3. recombinant PAFAH1B3, FP-rhodamine probe, fluorescence polarization. inhibition, % at 3.39 µM. actives 0.28% (n = 340,000). AID 492972;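 active = inhibition above the screen-wide average of all tested compounds plus 3 SD, cut at about 25% in these data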;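 also: 0% = enzyme with DMSO only and 100% = wells lacking PAFAH1B3 protein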
* = called active by the depositor; · = no result shown. Most compounds without a hit are left out; they make up all but 3.1% or so of the library.

SMILES | PAFAH1B2 FP inh | pPAFAH inh | PAFAH2 inh | Rin1-Abl PPI inh | E coli Lon inh | PAFAH1B3 inh
O=C(C[n+]1ccccc1)N/N=C/c1ccccc1C(F)(F)F | 2.1 | 0.2 | -3.4 | -3.5 | 0.1 | 7.8
O=C(COC(=O)c1ccc(Cl)nc1)Nc1ccc2ccccc2c1 | -2.1 | · | 25.5 | -0.5 | -0.8 | 1.7
Nc1ccc(C(=O)NN2C(=O)[C@H](Cl)C2c2ccc(Cl)cc2)cc1 (stereo partly specified) | -9.0 | · | -6.2 | -3.3 | 4.7 | 3.7
Cc1ccc(C(C)C)c(OCC(=O)NNCC(=O)Nc2cccc(F)c2)c1 | 25.4* | 7.7 | -3.4 | 1.3 | 1.3 | 5.0
NC(=O)c1ccsc1NC(=O)COC(=O)/C=C/c1ccccc1 | 6.4 | 5.6 | 8.8 | -3.4 | -5.9 | 4.0
Cc1ccc(CNS(=O)(=O)c2c(C)[nH]c(=O)[nH]c2=O)cc1 | 4.1 | · | 3.0 | 3.3 | 1.4 | 2.7
Cc1cc(=O)oc2c(C)c(OCC(=O)NCCCN3CCOCC3)ccc12 | 0.9 | 2.0 | 3.4 | 2.4 | -6.4 | 0.2
C[C@H]1[C@H](NC(=O)C(=NOC(C)(C)C(=O)O)c2csc(N)n2)C(=O)N1S(=O)(=O)O | -0.5 | 3.3 | -6.5 | -2.4 | -3.1 | 0.2
CC1=NOC(=O)/C1=C/c1ccc(-c2ccc(Cl)cc2)o1 | 9.6 | 11.7 | 32.3* | 1.4 | -13.8 | 11.3
OC1c2c(F)cccc2N=C2CCCCCN21 (stereo unspecified) | · | · | · | 2.5 | 5.3 | ·
O=C(NCC1COCCO1)c1cc(COc2c(F)cccc2F)on1 (stereo unspecified) | -2.1 | 24.9* | -0.4 | -2.5 | 3.2 | 2.5
O=C1CCCC2=C1Sc1ccc(Cl)cc1N2 | 7.4 | 11.0 | -0.8 | -9.8 | 18.4 | 4.6
N#C/C(C(=O)Nc1ccc(Cl)cc1)=C(/S)Nc1ccccc1 | 10.0 | 21.3 | 8.4 | -1.8 | 7.9 | 14.0
O=C(c1cc(-c2ccc(Cl)cc2Cl)on1)N1CCCCCC1 | 5.2 | 4.2 | 7.0 | 3.0 | -6.2 | 7.0
Cc1nn(-c2ccccc2)c(Cl)c1/C=N/NC(=O)c1ccccc1NS(=O)(=O)c1cccs1 | 0.6 | 32.7* | -3.7 | -0.4 | -7.1 | 7.6
CC(Sc1ccc(Cl)cc1)C(=O)Nc1ccc(S(=O)(=O)N2CCOCC2)cc1 (stereo unspecified) | 30.7* | 8.9 | 2.7 | 1.2 | -5.4 | 12.9
CNC(=O)c1ccsc1NC(=O)C1CCN(S(=O)(=O)c2ccc(Cl)s2)CC1 | 26.9* | 4.3 | 0.9 | -1.7 | -5.4 | 4.9
C=C(C(=O)c1ccccc1)C(C)C(=C)C(=O)c1ccccc1 | -7.8 | 1.6 | 5.0 | 1.9 | -2.1 | 2.6
CN(C(=O)COC(=O)c1ccc2c(c1)OCO2)C1CCS(=O)(=O)C1 (stereo unspecified) | -5.2 | 3.6 | 4.6 | -1.6 | -0.3 | 4.5
Cn1nc(C(C)(C)C)cc1NC(=O)C1(C)CCN1C(=O)CC(c1ccccc1)c1ccccc1 (stereo unspecified) | · | · | · | -1.5 | -17.6 | ·
O=[N+]([O-])c1cc([N+](=O)[O-])c(Oc2cccnc2Br)cc1NN1CCCCC1 | 6.5 | 2.2 | 8.8 | 2.7 | 9.3 | 5.8
COC(=O)c1sc(-c2ccc(C(C)(C)C)cc2)cc1NC(=O)CCC(=O)O | · | 26.1* | · | 1.1 | 3.0 | ·
O=C(OCC(=O)C12CC3CC(CC(C3)C1)C2)c1ccccn1 | 24.7* | -3.7 | 0.5 | -2.1 | -3.7 | 3.6
COc1ccc(NC(=O)N2CCCC(c3nc(-c4ccc(C(C)C)cc4)no3)C2)cc1 (stereo unspecified) | 29.6* | 20.8 | -8.7 | -3.3 | 4.7 | -6.7
CN(C)c1ccc(C(=O)N2CCCC(CCC(=O)N3CCN(c4ccccn4)CC3)C2)cc1 (stereo unspecified) | 4.2 | 26.3* | 1.8 | 5.8 | -3.9 | 5.3
SMILES | PAFAH1B2 FP inh | pPAFAH inh | PAFAH2 inh | Rin1-Abl PPI inh | E coli Lon inh | PAFAH1B3 inh
O=C(COC(=O)c1ccccc1O)NC(=O)NCc1ccccc1 | 3.5 | · | -4.3 | 2.9 | 12.8 | -0.2
CCN1CCN(CCCNC(=O)c2ccc3c(c2)NC(=O)/C(=C\c2cccc(C)c2)S3)CC1 | 11.5 | 14.2 | 5.5 | -6.3 | -2.7 | 6.8
COc1ccc(C(=O)N2CCCC(CCC(=O)N3CCN(c4ccccn4)CC3)C2)cc1 (stereo unspecified) | 0.0 | 20.4 | 3.6 | -2.6 | 3.1 | 3.2
COc1cccc(OC)c1OCC(O)CN1CCN(c2ccc(F)cc2)CC1 (stereo unspecified) | 7.9 | 2.8 | 3.3 | 0.6 | 7.4 | 0.4
CCOc1ccccc1NC1=NCC(=O)N1Cc1ccc(F)cc1 | 0.5 | 32.1* | 0.4 | -1.2 | -12.1 | -3.4
CC(=O)Nc1cccc(-c2ccnc3c2CC(C)(C(=O)Nc2cccc(Oc4ccccc4)c2)O3)c1 (stereo unspecified) | · | · | · | -1.9 | -1.5 | ·
CC(CN1CCCC1)OC(=O)c1ccc(F)cc1 (stereo unspecified) | -2.6 | 9.3 | -4.0 | -1.7 | -13.0 | 9.9
CC1=NN(c2ccc(C)c(C)c2)C(=O)/C1=C\C=C\c1ccc([N+](=O)[O-])o1 | -2.8 | 25.4* | 4.5 | 1.3 | -6.9 | 2.2
CC1(O)C(=O)C=C2C=C(c3ccc(C#N)cc3)OC=C2C1=O (stereo unspecified) | · | 56.5* | · | · | · | ·
CC(=O)Oc1ccc2nc(/C=C/c3ccc(C=O)cc3)oc(=O)c2c1 | 7.3 | -2.9 | 3.3 | -0.5 | 6.3 | 16.0
O=C(CCC1CCCN(C(=O)c2cccc(F)c2)C1)N1CCN(c2ccccn2)CC1 (stereo unspecified) | 1.9 | 24.6* | -6.0 | 4.0 | -4.4 | 7.6
CC(Sc1n[nH]c(N)n1)C(=O)C12CC3CC(CC(C3)C1)C2 (stereo unspecified) | 27.1* | -3.7 | 8.4 | -0.1 | 10.6 | 3.1
CCOc1cccc(CNc2ccc(O)cc2)c1OCc1ccccc1Cl | 4.8 | 32.2* | 2.1 | -2.1 | 10.8 | 5.6
N#Cc1c(Nc2cccc(F)c2)sc2c(O)cc(=O)[nH]c12 | · | 25.1* | · | -0.5 | -23.4 | ·
O=C(/C=C/c1ccc(O)c([N+](=O)[O-])c1)c1ccc2ccccc2c1 | 28.8* | 31.6* | 44.0* | -0.7 | -9.2 | 11.8
O=C1C=CN2CCCCC2CC1 (stereo unspecified) | 0.7 | 2.1 | 5.0 | -0.2 | 4.7 | 4.8
O=C(O)c1cc(NC(=S)NC(=O)C(c2ccccc2)c2ccccc2)ccc1Cl | 32.3* | -3.2 | 3.5 | -0.7 | -4.9 | 3.2
CN(C)/C=C/c1onc(-c2c(Cl)cccc2Cl)c1C#N | 2.4 | -6.9 | -0.9 | -1.9 | -37.7 | 6.7
CC(=O)NC(=S)Nc1ccc(S(=O)(=O)Nc2ncccn2)cc1 | 4.2 | -1.3 | -4.4 | -1.2 | 1.1 | 3.4
